# HP1b chromo inh: blocks HP1-beta chromodomain binding to methylated histone tails; P83916; 0.56% of 390,000 active; AlphaScreen HP1-beta / biotin-H3K9me3 peptide binding; Potency, µM (doses to about 114 µM), without a hit: top-dose activity change, negative = inhibition, most hits filed as inhibitors; note: nearly all actives have a fitted effect of over 70% in size
#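 Compound inhibition of the preformed complex between 50 nM HP1-beta and 50 nM biotinylated H3K9me3 peptide was read by AlphaScreen. Buffer was PBS pH 7.4 with 0.01% Tween-20. Incubations ran 30 min at room temperature, with 10 ug/mL donor/acceptor beads.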
# G9a block: G9a (human) methyltransferase inhibition | G9a H3K9 monomethylation, AlphaScreen, 2 h | Potency, µM (highest dose often 102 µM), for the others: at the highest dose activity, negative = inhibition, hits mostly inhibitors | 8.8% of 350,000 active | AID 504332; note: % is set by controls: 0 for no effect and ±100 for the full control effect; nearly all actives have a fitted effect of over 75% in size
#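 Readings reflect AlphaScreen signal from monomethyl-H3K9 antibody detection. HMT at 20 nM; substrate b-H3K9 500 nM; cofactor SAM 20 uM; 2 h RT reaction; compounds tested as titrations in qHTS with 15 min preincubation.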
# BAZ2B inh: inhibitors of human BAZ2B bromodomain | Q9UIF8 | AlphaScreen BAZ2B-H3K14Ac peptide displacement | Potency, µM (doses to about 114 µM), inactives show at the top dose activity change, negative = inhibition, actives largely listed as inhibitors | 4.4% of 360,000 active | AID 504333; note: % is set by controls: 0 for no effect and ±100 for the full control effect; nearly all actives have a fitted effect of over 60% in size
# Target sequence (Q9UIF8 whole entry, looked up): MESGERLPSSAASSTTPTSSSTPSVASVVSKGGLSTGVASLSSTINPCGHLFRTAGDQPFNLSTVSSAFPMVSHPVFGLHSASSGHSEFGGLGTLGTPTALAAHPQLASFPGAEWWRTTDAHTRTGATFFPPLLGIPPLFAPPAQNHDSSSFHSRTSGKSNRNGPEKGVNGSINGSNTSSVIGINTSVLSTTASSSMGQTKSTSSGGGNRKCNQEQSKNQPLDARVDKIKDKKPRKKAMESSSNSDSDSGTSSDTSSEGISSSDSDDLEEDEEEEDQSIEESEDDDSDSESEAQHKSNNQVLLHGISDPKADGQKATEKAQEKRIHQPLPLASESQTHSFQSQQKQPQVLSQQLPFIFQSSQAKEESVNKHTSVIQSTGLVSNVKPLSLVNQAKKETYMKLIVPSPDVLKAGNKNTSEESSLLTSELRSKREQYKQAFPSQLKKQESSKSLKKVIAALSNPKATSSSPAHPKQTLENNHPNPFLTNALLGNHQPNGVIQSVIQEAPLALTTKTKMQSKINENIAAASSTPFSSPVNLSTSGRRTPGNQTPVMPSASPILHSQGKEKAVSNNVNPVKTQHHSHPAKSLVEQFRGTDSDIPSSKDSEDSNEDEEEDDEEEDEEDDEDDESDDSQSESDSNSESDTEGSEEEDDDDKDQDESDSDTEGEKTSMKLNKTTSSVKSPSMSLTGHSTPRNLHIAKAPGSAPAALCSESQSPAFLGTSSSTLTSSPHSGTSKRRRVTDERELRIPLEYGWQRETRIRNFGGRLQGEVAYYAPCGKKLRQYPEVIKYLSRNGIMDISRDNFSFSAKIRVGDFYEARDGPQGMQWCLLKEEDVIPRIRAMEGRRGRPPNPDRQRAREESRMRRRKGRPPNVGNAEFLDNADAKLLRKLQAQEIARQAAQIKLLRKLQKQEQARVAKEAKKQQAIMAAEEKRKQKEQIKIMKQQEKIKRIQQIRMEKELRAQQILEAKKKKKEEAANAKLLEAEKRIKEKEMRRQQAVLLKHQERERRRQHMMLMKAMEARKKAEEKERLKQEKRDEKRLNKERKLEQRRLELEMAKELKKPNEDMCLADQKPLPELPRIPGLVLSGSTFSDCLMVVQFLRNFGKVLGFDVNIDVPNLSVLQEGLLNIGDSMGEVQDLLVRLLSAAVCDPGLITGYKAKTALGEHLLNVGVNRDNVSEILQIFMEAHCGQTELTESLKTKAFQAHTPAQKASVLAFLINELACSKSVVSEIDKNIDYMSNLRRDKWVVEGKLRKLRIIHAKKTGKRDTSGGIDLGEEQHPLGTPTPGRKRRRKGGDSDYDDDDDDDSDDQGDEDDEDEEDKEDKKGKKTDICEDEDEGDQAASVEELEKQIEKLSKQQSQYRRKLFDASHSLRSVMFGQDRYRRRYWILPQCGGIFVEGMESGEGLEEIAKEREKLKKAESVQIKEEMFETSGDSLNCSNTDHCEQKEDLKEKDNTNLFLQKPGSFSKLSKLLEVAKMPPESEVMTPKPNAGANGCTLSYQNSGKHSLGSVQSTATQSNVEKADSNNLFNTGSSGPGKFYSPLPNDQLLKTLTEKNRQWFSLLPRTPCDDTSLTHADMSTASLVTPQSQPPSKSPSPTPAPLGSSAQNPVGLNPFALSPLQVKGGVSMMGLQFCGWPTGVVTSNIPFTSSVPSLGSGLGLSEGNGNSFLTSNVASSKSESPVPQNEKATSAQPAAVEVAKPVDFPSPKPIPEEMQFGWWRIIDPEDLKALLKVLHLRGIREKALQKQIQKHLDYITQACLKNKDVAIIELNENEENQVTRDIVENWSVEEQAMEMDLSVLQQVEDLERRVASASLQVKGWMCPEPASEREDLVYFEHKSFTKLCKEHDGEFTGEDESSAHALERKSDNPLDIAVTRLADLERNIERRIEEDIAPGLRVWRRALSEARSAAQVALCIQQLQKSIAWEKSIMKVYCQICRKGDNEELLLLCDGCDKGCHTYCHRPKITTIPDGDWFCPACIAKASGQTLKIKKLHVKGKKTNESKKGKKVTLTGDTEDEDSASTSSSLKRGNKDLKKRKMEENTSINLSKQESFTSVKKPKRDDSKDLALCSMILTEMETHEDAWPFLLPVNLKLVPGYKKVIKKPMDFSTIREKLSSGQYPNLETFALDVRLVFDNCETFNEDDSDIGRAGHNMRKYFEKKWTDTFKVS
#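 In this displacement format the biotinylated H3(5-23) peptide acetylated at Lys14 serves as ligand at 50 nM, with BAZ2B at 50 nM in PBS pH 7.4 containing 0.01% Tween-20. Donor and acceptor beads are 10 ug/mL final.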
# JMJD2A Tudor: blocks the human JMJD2A Tudor domain; O75164; AlphaScreen JMJD2A-Tudor / H3K4me3 peptide binding; Potency, µM (titrated, usually from 114 µM), inactives show top-dose activity change, negative = inhibition, usual class: inhibitors; 4.4% of 390,000 active; note: % is set by controls: 0 for no effect and ±100 for the full control effect; nearly all actives have a fitted effect of over 50% in size
# L3MBTL1 block: L3MBTL1 (human) inhibition; Potency, µM (series often up to 57.1 µM), for the others: top-dose activity, negative = inhibition, most hits filed as inhibitors; 0.66% of 230,000 active; AID 485360; AlphaScreen L3MBTL1–H3K9me1 peptide binding; Q9Y468; note: % is set by controls: 0 for no effect and ±100 for the full control effect; nearly all actives have a fitted effect of over 60% in size
#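 Read-out is AlphaScreen signal from streptavidin donor and nickel chelate acceptor beads (10 ug/mL final each) bridging L3MBTL1 (50 nM) and biotinylated K9-monomethylated H3(1-15) peptide (75 nM), after 30 min compound exposure at room temperature.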
# * hit, by the source's call; u = inconclusive; x = no result shown; [ ] = remark or other dose. Compounds with a hit are over-represented: about 11% of the library has one in this group of screens. Calls come from the whole dose curve; as a rule, active = well fitted inhibition curve with a large enough effect; inconclusive = small, poorly fitted or top-dose-only effect; inactive = no such curve, though single readings can be large or run the other way. Potency is the fitted concentration of half-maximal effect.
SMILES,HP1b chromo inh,G9a block,BAZ2B inh,JMJD2A Tudor,L3MBTL1 block
COc1ccc(C(c2nnnn2C2CCCCC2)N2CCN(c3ccc(OC)cc3)CC2)cc1 (stereo not given),u,u,40µM*,u,x
Cc1ccc(C)c(NC(=O)c2cnc3n(c2=O)CCS3)c1,47%,56µM*,-18%,-8%,-1%
COc1ccc(N2C(=O)CC(N3CCC(O)(c4cccc(C(F)(F)F)c4)CC3)C2=O)cc1 (stereo not given),69%,40µM*,0%,-16%,9%
COc1cccc(CN2CCc3nc(Nc4ccc5c(c4)OCCO5)ncc3C2)c1OC,u,u,35µM*,56µM*,x
CCOc1ccccc1NC(=O)c1cc2cc(C)ccc2n1C,166%,63%[59 µM],45%,86%,x
CC(C)CCOc1ccc(C(=O)CCNC(C)C(=O)O)cc1 (stereo not given),x,5.6µM*,-2%,x,9%
Cc1nc2cc(C(F)(F)F)ccc2n1CCNc1nc(-c2ccc(F)cc2)cs1,3%,28µM*,u,u,6%
COc1ccc(N2CCN(CCCNS(=O)(=O)c3c(C)noc3/C=C/N(C)C)CC2)cc1,x,u,35µM*,x,u
C(=N\n1cnnc1)/c1cccs1,29%,12%[12.7 µM],12%,-13%,x
Cc1ccc(CN2CCC(CNC(=O)c3cc4ccc5cccnc5c4[nH]3)CC2)cc1,10%,u,-19%[57.1 µM],-35%,x
O=C(Cn1nc(CNc2ccc(Cl)cc2)[n+]2c1CCCCC2)c1ccc(Br)cc1,-11%,u,u,-34%,3%
Cc1ccc(S(=O)(=O)N2CCN(Cc3cccc(F)c3)CC2)cc1,u,x,x,3.2µM*,x
CCN1CCN(c2ncc3c(n2)CCN(Cc2ccc(OC)c(OC)c2)C3)CC1,23%,-24%[12.7 µM],-26%,-25%,x
Cc1ccc(OCC(=O)NC(=S)Nc2ccccn2)c(Br)c1,55%,u,-1%,-3%,x
COc1ccc(-n2c(C)n[nH]c2=O)cc1,5%,83%[59 µM],-26%,u,1%
COc1ccc2c(c1)CC/C(=C\Nc1ccc3c(c1)OCO3)C2=O,u,2.5µM*,u,u,x
CCOC(=O)c1cc2c(=O)n3ccccc3nc2n(Cc2ccco2)c1=NC(=O)c1ccc(Br)cc1,7%,-4%[59 µM],u,-24%,x
COc1ccc(C=CC(=O)c2cc(O)ccc2O)cc1,u,x,x,40µM*,x
Cc1cc(C)c2c(N)c(C(=O)c3ccc(Br)cc3)oc2n1,62%,35µM*,-6%,3%,12%
Cn1c2c(c(=O)n(C)c1=O)C(c1ccc(Br)cc1)C(C#N)=C(N)N2 (stereo not given),79%,-1%,-6%,-8%,6%
CC(=O)c1cccc(NC(=O)CCNS(=O)(=O)c2cccc(C(C)=O)c2)c1,35%,-14%[12.7 µM],10%,-10%,-4%
Cc1c(Cl)cccc1-n1ncc(C(=O)Nc2ccc(F)cc2F)c1C1CCN(C(=O)OC(C)(C)C)CC1,6%,u,1%[57.1 µM],-31%,x
CC(C)(C)C1CCc2c(sc(NC(=O)c3ccco3)c2C(=O)Nc2ccccc2Cl)C1 (stereo not given),38%,-37%[59 µM],5%,-5%,x
CC1CCN(S(=O)(=O)c2ccc3c(ccn3CC(=O)NCc3ccccc3F)c2)CC1,43%,-24%[59 µM],-12%,-14%,x
CCc1ccc(N(C(=O)c2csnn2)C(C(=O)NC(C)(C)CC)c2cccnc2)cc1 (stereo not given),28%,-36%,-13%,-16%,x
O=C(O)[C@H](Cc1ccccc1)NC(=O)N1CCCCCC1,32%,12%,7%,5%,x
CCCCOc1ccccc1C1NC(=O)NC(C)=C1C(=O)OCc1ccco1 (stereo not given),15%,22µM*,6%,-23%,8%
CC(C)NC(=O)c1ccc(Cn2c(=O)c3cccn3c3cccnc32)cc1,28%,7%[59 µM],-4%,13%,x
COc1ccc(OC)c(-n2c(Cn3c(-c4ccccn4)nc4ccccc43)n[nH]c2=S)c1,u,2.5µM*,u,7.9µM*,5%

# Bioassay records as filed in PubChem.
